Results reported in PubChem BioAssay (EPA / NIEHS).
Values joined by “and” are separate entries in the source; they are usually repeats but may differ in a detail not shown here. Equal entries are not always repeated. More than one record can exist for a structure, and the calls need not agree. Active and inactive are the calls of the source. How the source made its calls: active means hit-call score of the fitted dose curve at least 0.9, where 1 is the maximum; inactive means score below 0.9.

What was measured:
[1] = read-out: Urokinase-type plasminogen activator receptor (uPAR), PLAUR (gene 5329); experiment: BSK_4H_uPAR: BioMAP Diversity Plus: 4H Assay for Urokinase-type plasminogen activator receptor (uPAR) Biomarker Activity (AID 2283030); settings: primary human endothelial cells (HUVEC); actives raise or lower the signal
In short: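 HUVEC, 24 h post-dose; uPAR by ELISA; bidirectional fit vs DMSO baseline.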

[2] = read-out: Vascular endothelial growth factor receptor 2 (Homo sapiens) (UniProt P35968); experiment: BSK_4H_VEGFRII: BioMAP Diversity Plus: 4H Assay for Vascular endothelial growth factor receptor 2 (VEGFR2) Biomarker Activity (AID 2283031); settings: primary human endothelial cells (HUVEC); actives raise or lower the signal
In short: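 HUVEC (human primary), 4H system; 24 h post-dose; VEGFRII by ELISA; bidirectional curve fit vs DMSO baseline; gain or loss of signal scored.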

[3] = read-out: Human Leukocyte Antigen - DR isotype (HLADR), HLA-DRA (gene 3122); experiment: BSK_BE3C_HLADR: BioMAP Diversity Plus: BE3C Assay for Human Leukocyte Antigen - DR isotype (HLADR) Biomarker Activity (AID 2283032); settings: primary human bronchial epithelial cells; actives raise or lower the signal
In short: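 Cell-surface HLA-DR ELISA readout at 24 h after dosing in the BE3C primary human lung bronchial epithelial system; gain or loss of signal against DMSO, with parallel sulforhodamine B staining of total protein for overt cytotoxicity.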

[4] = read-out: Vascular cell adhesion molecule 1 (VCAM1), VCAM1 (gene 7412); experiment: BSK_4H_VCAM1: BioMAP Diversity Plus: 4H Assay for Vascular cell adhesion molecule 1 (VCAM1) Biomarker Activity (AID 2283033); settings: primary human endothelial cells (HUVEC); actives raise or lower the signal
In short: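 VCAM-1 ELISA read 24 h after chemical dosing of HUVEC in the BioMAP 4H system, with gain or loss of signal fitted relative to DMSO. Parallel SRB staining (560 nm) checked overt cytotoxicity.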

[5] = read-out: Interferon-gamma inducible Protein 10 (IP10), CXCL10 (gene 3627); experiment: BSK_BE3C_IP10: BioMAP Diversity Plus: BE3C Assay for Interferon-gamma inducible Protein 10 (IP10) Biomarker Activity (AID 2283034); settings: primary human bronchial epithelial cells; actives raise or lower the signal
In short: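 IP-10 quantified by ELISA in human primary bronchial epithelial cell cultures at 24 hours post-dosing. Gain or loss of signal fitted relative to DMSO; parallel SRB staining assessed overt cytotoxicity.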

[6] = read-out: Monokine induced gamma interferon (MIG), CXCL9 (gene 4283); experiment: BSK_BE3C_MIG: BioMAP Diversity Plus: BE3C Assay for Monokine induced gamma interferon (MIG) Biomarker Activity (AID 2283035); settings: primary human bronchial epithelial cells; actives raise or lower the signal
In short: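 Dose cells (human primary bronchial epithelial), incubate 24 h, quantify MIG by ELISA, then fit concentration–response in both directions relative to DMSO control.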

[7] = read-out: Transforming growth factor beta 1 (TGFb1), TGFB1 (gene 7040); experiment: BSK_BE3C_TGFb1: BioMAP Diversity Plus: BE3C Assay for Transforming growth factor beta 1 (TGFb1) Biomarker Activity (AID 2283036); settings: primary human bronchial epithelial cells; actives raise or lower the signal
In short: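 ELISA readout of TGF-b1 from human lung bronchial epithelial primary cells, taken 24 h post-treatment. Gain or loss of signal fitted relative to DMSO baseline, with parallel SRB staining for overt cytotoxicity.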

[8] = read-out: urokinase plasminogen activator (uPA), PLAU (gene 5328); experiment: BSK_BE3C_uPA: BioMAP Diversity Plus: BE3C Assay for urokinase plasminogen activator (uPA) Biomarker Activity (AID 2283038); settings: primary human bronchial epithelial cells; actives raise or lower the signal
In short: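 ELISA read-out of uPA in human lung primary bronchial epithelial cultures, 24 h post-dosing. Gain or loss of signal fitted bidirectionally relative to DMSO baseline; cytotoxicity checked in parallel cultures via SRB total protein stain.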

[9] = read-out: Urokinase-type plasminogen activator receptor (uPAR), PLAUR (gene 5329); experiment: BSK_BE3C_uPAR: BioMAP Diversity Plus: BE3C Assay for Urokinase-type plasminogen activator receptor (uPAR) Biomarker Activity (AID 2283039); settings: primary human bronchial epithelial cells; actives raise or lower the signal
In short: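 uPAR levels were measured by ELISA after 24 h compound treatment of primary human bronchial epithelial cells, fitted in both directions relative to DMSO. Parallel SRB staining served as the cytotoxicity read-out.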

[10] = read-out: Interleukin-6 (IL6), IL6 (gene 3569); experiment: BSK_CASM3C_IL6: BioMAP Diversity Plus: CASM3C Assay for Interleukin-6 (IL6) Biomarker Activity for (AID 2283040); settings: primary human coronary artery smooth muscle cells; actives raise or lower the signal
[11] = read-out: Tissue plasminogen activator (tPA), PLAT (gene 5327); experiment: BSK_BE3C_tPA: BioMAP Diversity Plus: BE3C Assay for Tissue plasminogen activator (tPA) Biomarker Activity (AID 2283041); settings: primary human bronchial epithelial cells; actives raise or lower the signal
In short: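 tPA measured by ELISA 24 h after dosing human primary bronchial epithelial cells (BE3C system). Changes in either direction were fitted against DMSO. Parallel cultures were stained with SRB to flag overt cytotoxicity.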

[12] = read-out: Interleukin-8 (IL8), CXCL8 (gene 3576); experiment: BSK_CASM3C_IL8: BioMAP Diversity Plus: CASM3C Assay for Interleukin-8 (IL8) Biomarker Activity (AID 2283042); settings: primary human coronary artery smooth muscle cells; actives raise or lower the signal;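 further: IL-8 protein level quantified by ELISA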
[13] = read-out: Human Leukocyte Antigen - DR isotype (HLADR), HLA-DRA (gene 3122); experiment: BSK_CASM3C_HLADR: BioMAP Diversity Plus: CASM3C Assay for Human Leukocyte Antigen - DR isotype (HLADR) Biomarker Activity (AID 2283043); settings: primary human coronary artery smooth muscle cells; actives raise or lower the signal;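 further: cell-surface HLA-DR protein level quantified by ELISA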
[14] = read-out: Macrophage colony-stimulating factor (MCSF), CSF1 (gene 1435); experiment: BSK_CASM3C_MCSF: BioMAP Diversity Plus: CASM3C Assay for Macrophage colony-stimulating factor (MCSF) Biomarker Activity (AID 2283044); settings: primary human coronary artery smooth muscle cells; actives raise or lower the signal;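 further: M-CSF protein amount quantified by ELISA after 24 h exposure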
[15] = read-out: Low-density lipoprotein receptor (LDLR), LDLR (gene 3949); experiment: BSK_CASM3C_LDLR: BioMAP Diversity Plus: CASM3C Assay for Low-density lipoprotein receptor (LDLR) Biomarker Activity (AID 2283045); settings: primary human coronary artery smooth muscle cells; actives raise or lower the signal;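 further: LDLR protein level on the cell surface quantified by ELISA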
[16] = read-out: Monocyte Chemoattractant Protein-1 (MCP1), CCL2 (gene 6347); experiment: BSK_CASM3C_MCP1: BioMAP Diversity Plus: CASM3C Assay for Monocyte Chemoattractant Protein-1 (MCP1) Biomarker Activity (AID 2283046); settings: primary human coronary artery smooth muscle cells; actives raise or lower the signal;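 further: MCP-1 level quantified by ELISA 24 h after dosing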
[17] = BSK_CASM3C_Proliferation: Cell Proliferation Assessment in the BioMAP Diversity Plus: CASM3C Assay (AID 2283047); settings: primary human coronary artery smooth muscle cells;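 further: sulforhodamine B total protein stain as relative cell number at 560 nm; sub-confluent cells exposed 48 h before staining; fitted both ways against DMSO so gain or loss of cell number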
[18] = read-out: Monokine induced gamma interferon (MIG), CXCL9 (gene 4283); experiment: BSK_CASM3C_MIG: BioMAP Diversity Plus: CASM3C Assay for Monokine induced gamma interferon (MIG) Biomarker Activity (AID 2283048); settings: primary human coronary artery smooth muscle cells; actives raise or lower the signal;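 further: MIG protein level measured by ELISA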
[19] = read-out: serum amyloid A (SAA), SAA1 (gene 6288); experiment: BSK_CASM3C_SAA: BioMAP Diversity Plus: CASM3C Assay for serum amyloid A (SAA) Biomarker Activity (AID 2283049); settings: primary human coronary artery smooth muscle cells; actives raise or lower the signal;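 further: SAA protein level quantified by ELISA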
[20] = read-out: Plasminogen activator inhibitor-1 (PAI1), SERPINE1 (gene 5054); experiment: BSK_BE3C_PAI1: BioMAP Diversity Plus: BE3C Assay for Plasminogen activator inhibitor-1 (PAI1) Biomarker Activity (AID 2283037); settings: primary human bronchial epithelial cells; actives raise or lower the signal
In short: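 PAI-1 was measured by ELISA in human primary bronchial epithelial cultures 24 h after chemical dosing, with cytotoxicity checked by SRB total-protein staining in parallel cultures. Activity was fitted in both directions relative to DMSO.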

Measured: AC50

CN(C)C(=O)Nc1ccc(Cl)c(Cl)c1
inactive: [1] | [2] | [3] | [4] | [5] | [6] | [7] | [8] | [9] | [10] | [11] | [12] | [13] | [14] | [15] | [16] | [17] | [18] | [19]

CCCN(CCC)C(=O)SCC
inactive: [1] | [2] | [3] | [4] | [5] | [6] | [7] | [8] | [9] | [10] | [11] | [12] | [13] | [14] | [15] | [16] | [17] | [18] | [19]

c1ccc2[nH]c(-c3cscn3)nc2c1
inactive: [1] | [2] | [3] | [4] | [5] | [6] | [7] | [8] | [9] | [10] | [11] | [12] | [13] | [14] | [15] | [16] | [17] | [18] | [19]

O=C(Nc1ccc([N+](=O)[O-])cc1Cl)c1cc(Cl)ccc1O
active: [1] 148 nM | [3] 0.148 µM | [4] 412 nM | [5] 302 nM | [6] 148 nM | [9] 148 nM | [10] 308 nM | [12] 2270 nM | [13] 899 nM | [17] 1.03 µM | [18] 764 nM | [19] 1560 nM
inactive: [2] | [7] | [11] | [14] | [15] | [16]

CCOC(=O)c1ccc(O)cc1
inactive: [1] | [2] | [3] | [4] | [6] | [7] | [20] | [8] | [9] | [10] | [11] | [12] | [13] | [14] | [15] | [16] | [17] | [18] | [19]

CCCOC(=O)NCCCN(C)C
active: [3] 4.29 µM | [9] 148 nM
inactive: [1] | [2] | [4] | [5] | [6] | [7] | [8] | [10] | [11] | [12] | [13] | [14] | [15] | [16] | [17] | [18] | [19]

CCOC(=O)C(C)Oc1ccc(Oc2nc3ccc(Cl)cc3o2)cc1 (centres undefined)
active: [3] 20 µM | [8] 24.3 µM
inactive: [1] | [2] | [4] | [5] | [6] | [7] | [9] | [10] | [11] | [12] | [13] | [14] | [15] | [16] | [17] | [18] | [19]

COC(=O)CSc1cc(N=c2sc(=O)n3n2CCCC3)c(F)cc1Cl
inactive: [1] | [2] | [3] | [4] | [6] | [7] | [20] | [8] | [9] | [10] | [12] | [13] | [15] | [16] | [18] | [19]
active: [11] 790 nM | [14] 3970 nM | [17] 29.6 µM

CCCCC(CC)COC(=O)c1ccccc1C(=O)O (centres undefined)
active: [7] 5040 nM | [8] 29.9 µM
inactive: [1] | [2] | [3] | [4] | [5] | [6] | [9] | [10] | [11] | [12] | [13] | [14] | [15] | [16] | [17] | [18] | [19]

S=C(S)NCCNC(=S)S.[Mn+2].[S-]C([S-])=NCCN=C([S-])[S-].[Zn+2]
inactive: [1] | [2] | [3] | [4] | [6] | [7] | [8] | [9] | [10] | [11] | [12] | [13] | [14] | [15] | [16] | [17] | [18] | [19]
active: [3] 8.2 µM and 10 µM | [4] 10000 nM | [8] 209 nM and 1.08 µM and 2.73 µM | [13] 10000 nM | [14] 5890 nM | [15] 10 µM and 5.32 µM | [17] 14.2 µM [middle of 4 runs]

COC(=O)c1ccc(I)cc1S(=O)(=O)NC(=O)Nc1nc(C)nc(OC)n1
inactive: [1] | [2] | [3] | [4] | [5] | [6] | [7] | [20] | [8] | [9] | [10] | [11] | [12] | [13] | [14] | [15] | [16] | [17] | [18] | [19]

CCC(O)=C1C(=O)CC(C(=O)O)CC1=O (centres undefined)
inactive: [1] | [2] | [3] | [4] | [6] | [7] | [20] | [8] | [9] | [10] | [11] | [12] | [13] | [14] | [15] | [16] | [17] | [18] | [19]
